“And” between values parts separate entries of the source, which are not always exact repeats. Identical values can stand only once. Inconclusive results are not listed. The source made the active and inactive calls. Calls come from the whole dose curve; as a rule, active = well fitted inhibition curve with a large enough effect; inconclusive = small, poorly fitted or top-dose-only effect; inactive = flat fitted curve, though single readings scatter.
biological target: Ubiquitin carboxyl-terminal hydrolase 2 (Homo sapiens) (UniProt O75604); test: qHTS for Inhibitors of Ubiquitin-specific Protease USP2a Using CHOP2 as the Reporter: K484 Substrate (AID 652173); details: USP2 cleavage of DiUb K48 IQF substrate, fluorescence; series mostly up to 57.5 µM; activity change, negative = inhibition: at the top concentration;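 note: cleavage of internally quenched K48 di-ubiquitin substrate measured as rising fluorescence over time; nearly all actives have a fitted effect of over 70% in size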
Procedure, shortened: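 Kinetic fluorescence (Ex 525/Em 598) tracked cleavage of an internally quenched K48 di-ubiquitin substrate, added as a 100 nM solution. The enzyme was added as a 5 nM USP2 solution before compound pinning, with no-enzyme controls. Buffer: Tris pH 8, beta-mercaptoethanol, CHAPS.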
Potency is the fitted concentration of half-maximal effect.

Chain of Ubiquitin carboxyl-terminal hydrolase 2 (Homo sapiens) (O75604 whole entry, looked up): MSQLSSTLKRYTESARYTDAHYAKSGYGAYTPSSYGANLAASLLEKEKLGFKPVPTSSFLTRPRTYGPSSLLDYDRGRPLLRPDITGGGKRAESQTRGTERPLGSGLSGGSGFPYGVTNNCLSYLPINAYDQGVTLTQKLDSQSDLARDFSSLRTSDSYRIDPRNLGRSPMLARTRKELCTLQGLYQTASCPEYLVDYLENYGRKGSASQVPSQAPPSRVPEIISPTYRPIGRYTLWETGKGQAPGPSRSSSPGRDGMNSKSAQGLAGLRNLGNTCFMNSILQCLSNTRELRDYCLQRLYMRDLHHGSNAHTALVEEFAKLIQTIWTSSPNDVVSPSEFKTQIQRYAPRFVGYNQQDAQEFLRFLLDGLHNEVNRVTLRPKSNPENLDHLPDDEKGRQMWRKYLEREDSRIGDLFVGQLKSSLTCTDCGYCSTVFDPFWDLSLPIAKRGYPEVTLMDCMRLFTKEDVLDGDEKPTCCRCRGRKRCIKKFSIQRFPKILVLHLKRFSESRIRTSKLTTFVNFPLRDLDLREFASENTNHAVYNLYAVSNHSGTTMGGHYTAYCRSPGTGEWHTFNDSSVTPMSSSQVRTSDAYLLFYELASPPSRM

Row | Compound | activity change, negative = inhibition | Potency
1 | Cc1ccc(-c2cc(C(=O)NCC[S+](=O)([O-])O)c3ccccc3n2)cc1C | -14.5% (inactive) | 
2 | O=C(Nc1ccc(S(=O)(=O)Nc2nccs2)cc1)c1ccnc(-c2ccccc2)c1 |  | 13.7 µM (active)
3 | O=C(Nc1ccc([S+](=O)([O-])Nc2nccs2)cc1)c1ncn[nH]1 | -4.67% (inactive) | 
4 | O=C1CC(c2ccccc2)Cc2[nH]c(=O)c(-c3nc(-c4ccc(F)cc4)cs3)cc21 (centres undefined) |  | 17.2 µM (active)
5 | Cc1ccc(S(=O)(=O)Nc2ccccc2C(=O)Nc2nc(-c3ccccc3)c(Br)s2)cc1 |  | 1.22 µM (active)
6 | O=C(Nc1nc(-c2ccccc2)cs1)c1cccc(NS(=O)(=O)c2nccs2)c1 |  | 17.2 µM (active)
7 | COc1cc(NS(=O)(=O)c2ccc(C)cc2)c(C(=O)Nc2nc(-c3ccccc3)cs2)cc1OC |  | 2.17 µM (active)
8 | O=c1[nH]c(CCl)nc2sc3c(c12)CCC3 | -27% (inactive) | 
9 | CC(C)(C)OC(=O)N1CCC(C(=O)Nc2ccc([S+](=O)([O-])Nc3nccs3)cc2)CC1 | -23.1% (inactive) | 
10 | CCCCC(=O)N1CCC(C(=O)Nc2ccc([S+](=O)([O-])Nc3nccs3)cc2)CC1 | -5.77% (inactive) | 
11 | CCOC(=O)C1CCC(C(=O)Nc2ccc([S+](=O)([O-])Nc3nccs3)cc2)CC1 (centres undefined) | -12.7% (inactive) | 
12 | Cc1cccc2c(C(=O)O)cc(Cl)nc12 | -8.17% (inactive) | 
13 | Cc1ccc(-c2cc(C(=O)Nc3ccccc3)c3ccccc3n2)cc1C |  | 24.3 µM (active)
14 | CCCCc1ccc(C(=O)Nc2ccc(S(=O)(=O)Nc3nccs3)cc2)cc1 |  | 10.9 µM (active)
15 | Cc1ccc(S(=O)(=O)Nc2ccccc2C(=O)Nc2nc(-c3ccccc3)cs2)cc1 |  | 1.72 µM (active) and 1.93 µM (active)
16 | N#Cc1cccc(S(=O)(=O)Nc2cnccc2C(=O)Nc2nc(-c3ccccc3)cs2)c1 |  | 2.17 µM (active)
17 | O=C(Nc1ccc([S+](=O)([O-])Nc2nccs2)cc1)c1ccccn1 | -5.41% (inactive) | 
18 | Cc1ccc(-c2csc(NC(=O)c3ccccc3NS(=O)(=O)c3ccc(C)cc3)n2)cc1 |  | 1.93 µM (active)
19 | O=C(Nc1nc(-c2ccccc2)cs1)c1ccccc1S(=O)(=O)Nc1nccs1 |  | 12.2 µM (active)
20 | O=C(Cc1nc2ccc(Cl)cc2[nH]1)Nc1ccc(S(=O)(=O)Nc2nccs2)cc1 |  | 30.6 µM (active)

Row | Compound | activity change, negative = inhibition | Potency
21 | O=C(Cc1ccccc1)Nc1ccc(S(=O)(=O)Nc2nccs2)cc1 | -16.1% (inactive) | 
22 | CCNC(=O)C1CCC(C(=O)Nc2ccc([S+](=O)([O-])Nc3nccs3)cc2)CC1 (centres undefined) | -14.4% (inactive) | 
23 | Cc1cccc(NC(=O)c2cc(-c3ccc(C)c(C)c3)nc3ccccc23)c1 | -29% (inactive) | 
24 | Cc1ccc(-c2cc(C(=O)Nc3ccc(-c4nn[nH]n4)cc3)c3ccccc3n2)cc1C |  | 4.85 µM (active)
25 | Cc1ccc(S(=O)(=O)NCC(=O)Nc2nc(-c3ccccc3)cs2)cc1 |  | 19.3 µM (active)
26 | O=C(O)c1cccc(S(=O)(=O)Nc2nccs2)c1 | -8.23% (inactive) | 
27 | CCCC1CCC(C(=O)Nc2ccc(S(=O)(=O)Nc3nccs3)cc2)CC1 (centres undefined) |  | 10.9 µM (active)
28 | Cc1ccc(S(=O)(=O)NCCC(=O)Nc2nc(-c3ccccc3)cs2)cc1 |  | 19.3 µM (active)
29 | COc1ccc(-c2csc(NC(=O)c3ccccc3NS(=O)(=O)c3ccc(C)cc3)n2)cc1 |  | 2.73 µM (active)
30 | CC(=O)Nc1ccc(S(=O)(=O)Nc2nccs2)cc1 |  | inactive
31 | CCCCCN1CCC(C(=O)Nc2ccc([S+](=O)([O-])Nc3nccs3)cc2)CC1 | -26.3% (inactive) | 
32 | CC1CC1C(=O)Nc1ccc([S+](=O)([O-])Nc2nccs2)cc1 (centres undefined) | -16.6% (inactive) | 
33 | Cc1ccc(S(=O)(=O)Nc2cc(C)ccc2C(=O)Nc2nc(-c3ccccc3)cs2)cc1 |  | 1.53 µM (active)
34 | CCCCCC1CCC(C(=O)Nc2ccc(S(=O)(=O)Nc3nccs3)cc2)CC1 (centres undefined) |  | 4.32 µM (active) and 3.85 µM (active)
35 | Cc1ccc(S(=O)(=O)Nc2cc(F)ccc2C(=O)Nc2nc(-c3ccccc3)cs2)cc1 |  | 0.769 µM (active)
36 | O=C(Nc1ccc([S+](=O)([O-])Nc2nccs2)cc1)C1CCNCC1 | -14.1% (inactive) | 
37 | O=c1[nH]c(CN2CCOCC2)nc2sc3c(c12)CCCC3 | -5.01% (inactive) | 
38 | Cc1ccc(S(=O)(=O)Nc2cnccc2C(=O)Nc2nc(-c3ccc(-c4ccccc4)cc3)cs2)cc1 |  | 2.17 µM (active)
39 | O=S(=O)(Nc1nc(CN2CCOCC2)nc2sc3c(c12)CCC3)c1ccc2c(c1)OCCO2 | -17.9% (inactive) | 
